Assay [1] addresses bovine Estrogen Receptor (ER), ESR1 (gene 407238) (UniProt P49884). In words: NVS_NR_bER: NovaScreen (NVS) Nuclear Receptor Binding Assay for bovine Estrogen Receptor (ER) (AID 2283345).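 Also: actives lower the bound radioligand count which means they displace the ER ligand.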 The procedure, abridged:
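Displacement of a radioligand from estrogen receptor in bovine uterine membrane preparations; scintillation signal taken at 18 hours, DMSO as baseline. Single-concentration duplicates (25 uM) preceded concentration-response follow-up of actives.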

Assay [2] can be described thus: TOX21_p53_BLA_p2_viability: Viability Assessment in the Tox21 HCT-116 p53 Agonism Beta-lactamase Assay, Phase 2 (AID 2283591).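 Also: compound exposure lasted 16 h at 37 °C; actives lower the ATP signal meaning cytotoxicity.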 The procedure, abridged:
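HCT116 p53-bla cells, 4000/well, dosed after 5 h plating (217-fold dilution of DMSO stocks) and incubated 16 h at 37C. Viability taken as cellular ATP by CellTiter-Glo luminescence after 30 min RT; signal loss marks cytotoxicity.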

In assay [3] the target is Cellular tumor antigen p53 (Homo sapiens) (UniProt P04637). Nature of the assay: TOX21_p53_BLA_p2_ratio: Tox21 HCT-116 p53 Agonism Beta-lactamase Assay, Ratio, Phase 2 (AID 2283592). The gist of the method: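 Cleaved-to-uncleaved substrate ratio (460 vs 530 nm) measured in HCT116 cells with an inducible beta-lactamase reporter linked to p53 activity. Compounds incubated 16 h at 37C before 2 h room-temperature CCF4-AM loading.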
Sequence of Cellular tumor antigen p53 (Homo sapiens) (P04637 whole entry, looked up): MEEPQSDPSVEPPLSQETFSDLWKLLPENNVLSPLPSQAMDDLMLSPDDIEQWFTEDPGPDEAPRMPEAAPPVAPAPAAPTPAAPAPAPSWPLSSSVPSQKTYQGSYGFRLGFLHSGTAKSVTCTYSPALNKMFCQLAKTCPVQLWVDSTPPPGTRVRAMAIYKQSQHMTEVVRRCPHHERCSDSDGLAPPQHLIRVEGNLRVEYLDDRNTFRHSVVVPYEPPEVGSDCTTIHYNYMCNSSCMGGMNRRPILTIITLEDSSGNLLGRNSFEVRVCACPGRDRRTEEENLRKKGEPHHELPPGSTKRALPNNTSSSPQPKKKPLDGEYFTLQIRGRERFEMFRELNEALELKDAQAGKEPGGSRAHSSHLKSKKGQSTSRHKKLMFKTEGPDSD

Assay [4] can be described thus: TOX21_p53_BLA_p3_viability: Viability Assessment in the Tox21 HCT-116 p53 Agonism Beta-lactamase Assay, Phase 3 (AID 2283593).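 Also: cells exposed to compound for 16 h before reading.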 The procedure, abridged:
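HCT116 cells, 4000/well, dosed 5 h after plating by pin transfer (217-fold dilution from DMSO stock) and incubated 16 h at 37C, 5% CO2. Viability read as ATP luminescence with CellTiter-Glo after 30 min at room temperature.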

In assay [5] the target is Cellular tumor antigen p53 (Homo sapiens) (UniProt P04637). Nature of the assay: TOX21_p53_BLA_p3_ratio: Tox21 HCT-116 p53 Agonism Beta-lactamase Assay, Ratio, Phase 3 (AID 2283596). The procedure, abridged:
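Cells were seeded at 4000/well, rested 5 h at 37C, then dosed with DMSO compound solutions (217-fold dilution) for 16 h. CCF4-AM substrate was loaded for 2 h at room temperature, and the 460/530 nm emission ratio was fitted for gain of signal versus DMSO.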

Assay [6] is described as follows: TOX21_p53_BLA_p4_viability: Viability Assessment in the Tox21 HCT-116 p53 Agonism Beta-lactamase Assay, Phase 4 (AID 2283597).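 Also: hits lower the luminescence signal meaning cytotoxicity.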 The gist of the method:
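Viability is taken as cellular ATP: after 16 h compound exposure of HCT116 cells and a 2 h room-temperature CCF4-AM substrate step, CellTiter-Glo reagent is added and luminescence is measured 30 min later.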

Assay [7] has as its target Cellular tumor antigen p53 (Homo sapiens) (UniProt P04637). In words: TOX21_p53_BLA_p5_ratio: Tox21 HCT-116 p53 Agonism Beta-lactamase Assay, Ratio, Phase 5 (AID 2283599). The gist of the method:
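HCT-116 p53-bla cells (4000/well) plated 5 h, dosed with compound (217-fold DMSO dilution) for 16 h at 37 C; CCF4-AM substrate 2 h at room temperature. Activity is the 460/530 nm emission ratio (405 nm excitation), fitted in gain-of-signal direction versus DMSO.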

Assay [8] is described as follows: TOX21_p53_BLA_p5_viability: Viability Assessment in the Tox21 HCT-116 p53 Agonism Beta-lactamase Assay, Phase 5 (AID 2283600). The procedure, abridged:
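Viability is taken from cellular ATP content, measured by luciferase luminescence in the same wells after the beta-lactamase ratio read. Cells are seeded at 4000 per well and exposed to DMSO-dissolved compounds, diluted 217-fold, for 16 h.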

Assay [9] addresses Cellular tumor antigen p53 (Homo sapiens) (UniProt P04637). In words: TOX21_p53_BLA_p4_ratio: Tox21 HCT-116 p53 Agonism Beta-lactamase Assay, Ratio, Phase 4 (AID 2283601). The procedure, abridged:
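HCT-116 p53 beta-lactamase reporter cells (4000/well) preincubated 5 h, then compound (217-fold dilution of DMSO stock) for 16 h at 37C. CCF4-AM substrate added 2 h at room temperature; 460/530 nm emission ratio fitted upward versus DMSO.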

The target in assay [10] is Estrogen receptor (Homo sapiens) (UniProt P03372). Nature of the assay: NVS_NR_hER: NovaScreen (NVS) Nuclear Receptor Binding Assay for human Estrogen Receptor (ER) (AID 2283348). The gist of the method:
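MCF7-derived receptor extract, radiolabelled ligand, competitive displacement. Read: scintillation counts at 18 h. DMSO = negative control/baseline. Primary 25 uM duplicate; follow-up concentration–response.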

Assay [11] deals with rat Gamma-Aminobutyric Acid Type A Receptor BDZ, alpha 6 site (GABARa6), Gabra6 (gene 29708) (UniProt P30191). Nature of the assay: NVS_LGIC_rGABARa6: NovaScreen (NVS) Ligand-Gated Ion Channel Assay for rat Gamma-Aminobutyric Acid Type A Receptor BDZ, alpha 6 site (GABARa6) (AID 2283339). The gist of the method: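 Actives from a 25 uM duplicate screen were retested in concentration series (max 50 uM). Specific radioligand displacement from rat cerebellar membranes was counted by filter-based scintillation at 1 h; DMSO served as baseline.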
Sequence of rat Gamma-Aminobutyric Acid Type A Receptor BDZ, alpha 6 site (GABARa6), Gabra6 (gene 29708) (P30191 whole entry, looked up): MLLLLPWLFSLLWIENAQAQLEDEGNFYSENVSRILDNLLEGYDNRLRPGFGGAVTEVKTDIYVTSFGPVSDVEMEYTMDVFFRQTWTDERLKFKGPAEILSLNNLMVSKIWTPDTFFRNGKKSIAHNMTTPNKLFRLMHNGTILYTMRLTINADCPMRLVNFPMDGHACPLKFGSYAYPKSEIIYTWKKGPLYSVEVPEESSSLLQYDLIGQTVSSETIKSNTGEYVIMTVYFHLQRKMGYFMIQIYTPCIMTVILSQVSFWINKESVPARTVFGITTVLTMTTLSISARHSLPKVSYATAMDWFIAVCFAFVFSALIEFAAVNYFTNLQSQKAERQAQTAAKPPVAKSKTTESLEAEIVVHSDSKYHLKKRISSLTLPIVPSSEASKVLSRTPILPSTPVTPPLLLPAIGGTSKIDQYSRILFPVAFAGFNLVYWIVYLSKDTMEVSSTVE

Assay [12] deals with rat Oxytocin Receptor (OXT), Oxtr (gene 25342) (UniProt P70536). In words: NVS_GPCR_rOXT: NovaScreen (NVS) G Protein-Coupled Receptor Assay for rat Oxytocin Receptor (OXT) (AID 2283330). The procedure, abridged:
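Binding to rat uterine membrane receptor was followed by scintillation counting of filter-trapped radioligand after 1 h. A 25 uM duplicate single-point screen preceded concentration series with a top of 50 uM. Signal loss was analysed relative to DMSO.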

Assay [13] concerns the target Norway rat Vesicular Monoamine Transporter (VMAT2), neurotransmitter transporter, Slc18a2 (gene 25549) (UniProt Q01827). In words: NVS_TR_rVMAT2: NovaScreen (NVS) Transporter Assay for Norway rat Vesicular Monoamine Transporter (VMAT2), neurotransmitter transporter (AID 2283376).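 Also: actives lower the bound radioligand signal below the DMSO level.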 The gist of the method: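 Filter-based scintillation counting of radioligand bound to rat forebrain-derived VMAT2 protein, cell-free, 1 h post-dose. Signal loss relative to DMSO control scored; single-concentration duplicate screen (25 uM) followed by concentration-response testing of actives.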

Where “and” joins values, the source holds several entries; their conditions need not be identical. Equal values may be shown once. Results filed as inconclusive are left out. More than one record can exist for a structure, and the calls need not agree. Calls of active or inactive are those of the source. The calls were made as follows: active = hit-call score of the fitted dose curve at least 0.9, where 1 is the maximum; inconclusive = response in the unintended direction; inactive = score below 0.9.

The values that follow come from PubChem BioAssay (EPA / NIEHS).

Sequence of Norway rat Vesicular Monoamine Transporter (VMAT2), neurotransmitter transporter, Slc18a2 (gene 25549) (Q01827 whole entry, looked up): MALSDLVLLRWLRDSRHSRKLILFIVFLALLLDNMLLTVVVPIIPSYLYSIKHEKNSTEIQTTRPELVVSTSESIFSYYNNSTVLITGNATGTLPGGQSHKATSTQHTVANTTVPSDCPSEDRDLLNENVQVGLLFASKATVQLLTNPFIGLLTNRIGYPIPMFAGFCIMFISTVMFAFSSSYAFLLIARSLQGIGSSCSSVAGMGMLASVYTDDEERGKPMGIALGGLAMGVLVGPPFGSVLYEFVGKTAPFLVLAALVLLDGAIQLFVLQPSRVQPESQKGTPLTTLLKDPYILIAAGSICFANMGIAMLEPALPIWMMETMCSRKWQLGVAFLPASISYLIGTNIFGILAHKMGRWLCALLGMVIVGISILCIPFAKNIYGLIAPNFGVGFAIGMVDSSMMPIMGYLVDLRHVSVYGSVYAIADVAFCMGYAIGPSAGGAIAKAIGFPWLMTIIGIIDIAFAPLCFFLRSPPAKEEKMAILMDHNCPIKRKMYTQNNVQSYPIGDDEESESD
Sequence of bovine Estrogen Receptor (ER), ESR1 (gene 407238) (P49884 whole entry, looked up): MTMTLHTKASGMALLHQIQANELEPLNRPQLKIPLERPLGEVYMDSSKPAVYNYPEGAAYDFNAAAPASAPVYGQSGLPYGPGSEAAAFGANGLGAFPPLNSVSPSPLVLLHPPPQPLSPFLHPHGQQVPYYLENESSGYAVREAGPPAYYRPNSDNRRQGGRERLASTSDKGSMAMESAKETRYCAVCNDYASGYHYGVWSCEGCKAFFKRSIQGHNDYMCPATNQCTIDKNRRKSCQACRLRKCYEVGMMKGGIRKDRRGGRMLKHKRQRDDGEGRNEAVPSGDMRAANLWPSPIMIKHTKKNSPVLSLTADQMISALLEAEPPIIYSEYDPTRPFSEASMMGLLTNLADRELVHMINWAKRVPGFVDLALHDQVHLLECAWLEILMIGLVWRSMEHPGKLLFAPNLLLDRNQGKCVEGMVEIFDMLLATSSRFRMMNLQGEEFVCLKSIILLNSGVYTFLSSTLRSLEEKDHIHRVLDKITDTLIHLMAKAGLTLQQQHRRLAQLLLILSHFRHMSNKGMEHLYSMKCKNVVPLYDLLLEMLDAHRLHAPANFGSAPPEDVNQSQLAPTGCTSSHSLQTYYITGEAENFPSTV
Sequence of Estrogen receptor (Homo sapiens) (P03372 whole entry, looked up): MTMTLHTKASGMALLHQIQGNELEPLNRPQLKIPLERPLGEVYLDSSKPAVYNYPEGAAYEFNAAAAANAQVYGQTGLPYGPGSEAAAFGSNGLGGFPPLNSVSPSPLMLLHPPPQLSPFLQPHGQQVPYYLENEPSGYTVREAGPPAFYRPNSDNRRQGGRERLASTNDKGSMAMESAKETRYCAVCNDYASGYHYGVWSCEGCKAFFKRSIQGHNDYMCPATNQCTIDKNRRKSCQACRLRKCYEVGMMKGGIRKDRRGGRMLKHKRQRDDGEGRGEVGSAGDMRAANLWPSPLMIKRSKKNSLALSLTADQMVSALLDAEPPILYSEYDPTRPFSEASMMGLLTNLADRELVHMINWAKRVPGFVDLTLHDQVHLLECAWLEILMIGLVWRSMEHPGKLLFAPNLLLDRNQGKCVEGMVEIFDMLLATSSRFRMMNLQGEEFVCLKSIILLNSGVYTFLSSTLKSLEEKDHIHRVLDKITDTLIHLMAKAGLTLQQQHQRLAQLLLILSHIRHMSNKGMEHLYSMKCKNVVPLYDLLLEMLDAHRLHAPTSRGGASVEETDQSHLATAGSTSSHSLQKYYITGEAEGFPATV
Sequence of rat Oxytocin Receptor (OXT), Oxtr (gene 25342) (P70536 whole entry, looked up): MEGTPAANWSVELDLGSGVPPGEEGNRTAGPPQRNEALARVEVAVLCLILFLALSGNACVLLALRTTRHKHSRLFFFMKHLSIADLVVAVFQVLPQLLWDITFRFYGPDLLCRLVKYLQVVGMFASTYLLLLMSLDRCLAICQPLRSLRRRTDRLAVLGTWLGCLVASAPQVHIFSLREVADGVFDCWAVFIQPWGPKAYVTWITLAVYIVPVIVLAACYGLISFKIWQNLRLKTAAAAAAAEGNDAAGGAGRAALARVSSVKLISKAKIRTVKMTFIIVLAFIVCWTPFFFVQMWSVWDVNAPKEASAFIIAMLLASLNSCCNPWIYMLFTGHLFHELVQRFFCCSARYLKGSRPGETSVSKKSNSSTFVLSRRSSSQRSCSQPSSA

In the case of `O=[N+]([O-])c1ccc(Oc2ccc(C(F)(F)F)cc2[N+](=O)[O-])cc1`, the result in [1], in [2], in assay [3], in assay [4], in assay [5] and in assay [6] was inactive. The outcome in assay [7], in assay [8] and in assay [9] was inactive.

Take `CN(C)C(=O)Nc1cccc(OC(=O)NC(C)(C)C)c1`: the result in assay [1], in [3], in assay [4] and in assay [5] was inactive.

In the case of `c1coc(-c2nc3ccccc3[nH]2)c1`, the molecule was classed as inactive in assay [1], in assay [10], in assay [2], in assay [5], in assay [6] and in assay [8].

`Cc1cccc(C)c1[N+](=O)[O-]`: the result in assay [11] was inactive.

`C=CC(=O)OCCCCO`: the molecule was classed as inactive in assay [1] and in assay [10].

As for `CCOC(=O)COc1ccc2c(c1)CC(NCC(O)c1cccc(Cl)c1)CC2` (configuration not stated), in [12], the call was inactive.

Take `C#CCN1CC(=O)N(COC(=O)C2C(C=C(C)C)C2(C)C)C1=O` (configuration not stated): the molecule was classed as inactive in assay [2], in assay [3], in assay [4], in [5] and in assay [6].

For the molecule `Cc1cc(CCC(=O)OCCOCCOCCOC(=O)CCc2cc(C)c(O)c(C(C)(C)C)c2)cc(C(C)(C)C)c1O`, in assay [13], the molecule was classed as inactive.

As for `CCCCCCCCCCCCCCn1cc[n+](C)c1`, the AC50 in assay [2] is 82.2 µM (active) and 60.1 µM (active); in assay [3], 6.74 µM (active) and 2.12 µM (active); in assay [4], 10.3 µM (active) and 77.3 µM (active); in [5], 14 µM (active) and 6.93 µM (active); in assay [6] it was 598 nM (active) and 40 µM (active); in [7], 49.6 µM (active) and 39.7 µM (active). The AC50 in assay [8] is 86.2 µM (active) and 46.2 µM (active); in [9], 63.9 µM (active) and 63.4 µM (active). Besides, the result in assay [2], in [3], in [4], in assay [5], in assay [6] and in [8] was inactive. Moreover, in [9], the outcome was inactive.

Regarding `Cc1oc2c(NC(=O)c3c(Cl)cccc3Cl)cccc2c1C(C)(C)O`, in assay [13], the AC50 is 11.9 µM (active).

For `CN(c1nccc(=O)[nH]1)C1CCN(c2nc3ccccc3n2Cc2ccc(F)cc2)CC1`, the molecule was called inactive in [13].

For `COC(=O)OC`, in [13], the molecule was classed as inactive.

Take `CC(C)N(C(=O)SCC(Cl)=CCl)C(C)C`: the call in assay [2], in assay [3], in assay [4], in assay [5] and in [6] was inactive.

What is called AC50 is the concentration giving half of the maximal activity seen.
